Results reported in PubChem BioAssay (NCATS).
Results filed as inconclusive are left out. Entries that show only a call come without a potency. Unmarked numbers belong to inactive results. Activity calls are given as the source filed them. Calls follow the shape of the dose curve; as a rule, active = well fitted cell-killing curve with a large enough effect; inconclusive = small, poorly fitted or top-dose-only effect, or effect the other way; inactive = no such curve, though single readings can be large or run the other way.

Assays:
[1] = Viability qHTS for spleen associated tyrosine kinase inhibitor (SYKi) naive MV4-11 cells (AID 1963823); conditions: MV4-11 AML viability, CellTiter-Glo luminescence, 72 h; series mostly up to 45 µM; also: nearly all actives have a fitted effect of over 40% in size
Outline: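 SYK inhibitor-naive MV4-11 cells, 500 per well, exposed to compounds for 72 hr at 37 C, 5% CO2. Viability read as CellTiter-Glo luminescence after 10 min at room temperature.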

[2] = Viability qHTS for spleen associated tyrosine kinase inhibitor (SYKi) drug resistant MV4-11 cells (AID 1963824); conditions: SYKi-resistant MV4-11 viability, CellTiter-Glo, 72 h; series mostly up to 45 µM; also: nearly all actives have a fitted effect of over 35% in size
Outline: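 SYK inhibitor-resistant MV4-11 AML cells, 500 per well, added to predispensed compounds and incubated 72 hr at 37 C, 5% CO2. Viability measured by CellTiter-Glo luminescence after 10 min at room temperature.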
Potency is read from the fitted curve at half-maximal effect.

Row | SMILES | Potency [1] | Potency [2] | viability (% of control) [1] | viability, % of control [2]
1 | C=C1CCC2C(C)(CO[C@@H]3O[C@H](CO)[C@@H](O)[C@H](O)[C@H]3O)C(O)CCC2(C)C1C(=O)CC1=CCOC1=O (stereo partly drawn) | inactive | inactive | – | –
2 | Cc1cc2c(c(=O)o1)C=C1CC[C@H]([C@H](C)Cn3cnc(=N)c4[nH]cnc43)C[C@@H]1O2 | inactive | inactive | – | –
3 | COc1cc(O)cc(O[C@@H]2O[C@H](CO)[C@@H](O[C@@H]3OC[C@](O)(CO)[C@H]3O)[C@H](O)[C@H]2O)c1OC | inactive | inactive | – | –
4 | Cc1nnc(-c2sc(NC(=O)[C@H](C(C)C)n3c(=O)[nH]c4ccccc4c3=O)nc2C)o1 | inactive | inactive | – | –
5 | COC(=O)/C=C/c1ccc(O[C@@H]2O[C@H](CO)[C@@H](O)[C@H](O)[C@H]2O)cc1 | inactive | inactive | – | –
6 | CC1(CO)CC(O)C2(C)CCC3(C)C(=CCC4C5(C=O)CCC(OC6OC(C(=O)O)C(O)C(O)C6OC6OC(C(=O)O)C(O)C(O)C6O)C(C)(C)C5CCC43C)C2C1 (stereo not drawn) | – | – | 87.7% [at 9.25 µM] | 98.3% [at 9.25 µM]
7 | C=C(C)C(=O)O[C@H]1[C@H]2C(=C)C(=O)O[C@@H]2C[C@@H](C)[C@@H]2O[C@@H]2C(=O)[C@](C)(O)[C@@H]1OC(C)=O | 2 µM (active) | 1.59 µM (active) | – | –
8 | C=C1C(=O)OC2C3=C(C)C(=O)CC3C(C)CC(O)C12 (stereo not drawn) | 13 µM (active) | 6.51 µM (active) | – | –
9 | C=C1C(O)CC2C(C(=O)O)=COC(O[C@@H]3O[C@H](COC(=O)c4ccc(O)cc4)[C@@H](O)[C@H](O)[C@H]3O)C12 (stereo partly drawn) | inactive | inactive | – | –
10 | CC1(C)CC[C@]2(C(=O)OC3OC(CO)C(O)C(O)C3O)CC[C@]3(C)C(=CCC4[C@@]5(C)C[C@@H](O)[C@H](OC6OC(C(=O)O)C(O)C(O)C6O)C(C)(C)C5CC[C@]43C)[C@@H]2C1 (stereo partly drawn) | – | – | 76.2% [at 9.25 µM] | 95.5% [at 9.25 µM]
11 | C=C(C)C1CC2(CO)C(=CC1=O)CCC(O)C2C (stereo not drawn) | inactive | inactive | – | –
12 | CO/N=C(/C(=O)N[C@@H]1C(=O)N2C(C(=O)O)=C(CSC(=O)c3ccco3)CS[C@H]12)c1csc(N)n1 | inactive | inactive | – | –
13 | CC1CCC2C(C(=O)O)=CC3C(O)C(C)(C)CC123 (stereo not drawn) | inactive | inactive | – | –
14 | C[C@@H]1O[C@@H](O[C@H]2[C@H](OC(=O)[C@]34CCC(C)(C)C[C@H]3C3=CCC5[C@@]6(C)C[C@@H](O)[C@@H](O[C@@H]7O[C@H](CO)[C@@H](O)[C@H](O)[C@H]7O)[C@@](C)(CO)C6[C@H](O)C[C@@]5(C)[C@]3(C)CC4)OC[C@H](O)[C@@H]2O)[C@H](O)[C@H](O[C@@H]2OC[C@](O)(CO)[C@H]2O)[C@H]1O[C@@H]1OC[C@@H](O)[C@H](O[C@H]2O[C@H](C)[C@@H](O)[C@H](O)[C@@H]2O)[C@H]1O (stereo partly drawn) | – | – | 80.1% [at 9.25 µM] | 86.5% [at 9.25 µM]
15 | COc1cc2occc2c(O[C@@H]2O[C@H](CO)[C@@H](O)[C@H](O)[C@H]2O)c1CCC(=O)O | inactive | inactive | – | –
16 | CCC(C)C1NC(=O)C2CCCN2C(=O)C(C(C)C)NC(=O)c2ccccc2NC(=O)C(Cc2ccc(O)cc2)NC(=O)C(C)NC(=O)C(C(C)O)NC1=O (stereo not drawn) | inactive | inactive | – | –
17 | CC(=O)C=C=C1C(C)(C)CC(O)CC1(C)O[C@@H]1O[C@H](CO[C@H]2OC[C@](O)(CO)[C@H]2O)[C@@H](O)[C@H](O)[C@H]1O (stereo partly drawn) | inactive | inactive | – | –
18 | CC1CCC2(C=O)C(CO)=CCCC2C1(C)CC(=O)O (stereo not drawn) | inactive | inactive | – | –
19 | O=c1ccc2ccc(OCCCCN3CCN(c4cccc5sccc45)CC3)cc2[nH]1 | 10.3 µM (active) | 7.31 µM (active) | – | –
20 | COc1c2c(c(C)c3c1C(=O)OC3)OC1(C)CC(O)C34OC(O)(CCC3(C)C1C2)OC4(C)C (stereo not drawn) | inactive | inactive | – | –
21 | COc1cc(/C=C/C(=O)N2CCN(CC(=O)N3CCCC3)CC2)cc(OC)c1OC | inactive | inactive | – | –
22 | COC(=O)c1ccc(N2CCN(C)CC2)c(NC(=O)c2cccc(OC)c2)c1 | inactive | inactive | – | –
23 | O=C(c1ccc(Nc2nc(C3CC3)cn3c(-c4cn[nH]c4)cnc23)c(F)c1)N1CCOCC1 | 1.05 µM (active) | 1.66 µM (active) | – | –
24 | CC1(C)CC[C@]2(C(=O)O)CC[C@]3(C)C(=CCC4[C@@]5(C)CC[C@H](O[C@@H]6O[C@H](C(=O)O)[C@@H](O)[C@H](O[C@@H]7O[C@H](CO)[C@H](O)[C@H](O)[C@H]7O)[C@H]6O[C@@H]6O[C@H](CO)[C@@H](O)[C@H](O)[C@H]6O)C(C)(C)C5CC[C@]43C)[C@@H]2C1 (stereo partly drawn) | – | – | 77.5% [at 4.97 µM] | 75.1% [at 4.97 µM]
